62 molecules from PubChem BioAssay AID588405 (Sanford-Burnham Center for Chemical Genomics, 2011) can be followed below.

The structures appear in SMILES notation. In all, about 360,000 compounds went through this assay and about 6,200 (1.7%) were called active.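 How the source made its calls: active means inhibition of at least 50% at 20 µM; inactive means the rest.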 The list comes from a sample in which actives are over-represented; it also holds similar structures and randomly drawn compounds.

As usually defined, the inhibition is the change of the read-out against control, counted positive when it falls.

The nature of this experiment: inhibition of PEG-3 promoter activity – cell-based, HeLa, luciferase luminescence, primary screen (AID 588405). The settings on record: HeLa PEG-Prom luciferase reporter, overnight, at 20 µM, active compounds read high.
Turning to `O=S(=O)(c1ccccc1)N1CCc2ccccc21`, the inhibition was 5.92% (inactive). On to `NC(=O)CC[C@@H]1NC(=O)[C@H](CO)NC(=O)c2cc([N+](=O)[O-])cc(I)c2NCC[C@@H](C(N)=O)NC1=O`, for which the inhibition is 4.02% (inactive). Consider `Cc1ccc(S(=O)(=O)N(C)C)cc1NC(=O)c1ccc(-n2cncn2)c([N+](=O)[O-])c1`, for which the inhibition is 6.01% (inactive). For `Cc1cccc(/C(N)=N/OC(=O)c2ccccc2Cl)c1`, the inhibition is -145% (inactive). As for `COc1cc(C(=O)NNC(=O)c2ccc(S(=O)(=O)N3CCCCC3)cc2)cc(OC)c1OC`, the inhibition was 3.84% (inactive). Regarding `COc1ccc(CC(N)c2csc(NC(=O)NC(c3ccccc3)c3ccccc3)n2)cc1` (configuration not stated), the inhibition is 96.6% (active). Turning to `COc1ccc(OCC(O)CNCCNc2nccc(C(F)(F)F)n2)cc1` (configuration not stated), the inhibition is 1.34% (inactive).

With `COC(=O)C1=C(C)N(Cc2ccccc2)C(=NCCCOC(C)C)N[C@H]1c1ccccc1`, the inhibition is -9.14% (inactive). Next, `Cc1cc2oc3ccc(NCCC4CCCN4C)cc3c(=O)c2cc1C` (configuration not stated): 103% (active). Regarding `COc1ccc2[nH]c3c(c2c1)CCN1C(=O)C(CC(=O)NCCCN(C)C)C[C@H](C(=O)N2CCOCC2)[C@@]31CCC1CCCC1` (some centres not stated), the inhibition was 1.46% (inactive).

For `CC(C)(O)C#Cc1ccc(CNC[C@H]2O[C@@H](n3cnc4c(=O)[nH]c(N)nc43)[C@H](O)[C@@H]2O)s1`, the inhibition was 14.8% (inactive). As for `Cc1ccc(-n2c(SCC(=O)N/N=C/C=C/c3ccccc3[N+](=O)[O-])nc3ccccc3c2=O)cc1`, the inhibition was 6.9% (inactive). With `COCC(C)NC(=O)COc1nncc2ccccc12` (configuration not stated), the inhibition is 0.55% (inactive). For the molecule `Clc1ccccc1Nc1nc(NCc2cccs2)nc2ccsc12`, the inhibition is 7.17% (inactive). As for `COc1ccc(C(C)(O)c2nc(-c3cc(F)cc(F)c3)cs2)cc1` (configuration not stated), the inhibition is 23.2% (inactive). For `CCCCNC(=O)C(C)N(CCN(C)C)C(=O)CCCN1C(=O)NC(c2ccc(Cl)cc2)C(C(=O)OCc2ccccc2)=C1C` (configuration not stated), the inhibition was 92.9% (active). With `O=C(CSc1ncnc2scc(-c3ccccc3)c12)NCc1ccc2c(c1)OCO2`, the inhibition was 26.7% (inactive).

As for `COc1cccc(C(O)c2ncc(-c3ccc4ccccc4c3)[nH]2)c1` (configuration not stated), the inhibition was -68.4% (inactive). As to `CCOC(=O)c1cn(CC)c2cc(F)c(F)cc2c1=O`, the inhibition is -7.48% (inactive).

In the case of `COc1ccc(CN(Cc2ccc(OC)cc2)C(=O)c2cccs2)cc1`, the inhibition was 0.72% (inactive).

In the case of `CCNC(=O)C1(C)CCCN(C(=O)c2c(C)noc2C)C1` (configuration not stated), the inhibition was -5.02% (inactive). For the molecule `O=C(CNC(c1ccccc1)c1ccccc1)Nc1ccc(F)cc1`, the inhibition was 6.17% (inactive). Take `O=C(COc1ccc(-n2cnnn2)cc1)Nc1ccccc1Cl`: the inhibition is -1.45% (inactive). As for `Cc1cc(Br)ccc1NC(=O)CCCOc1cc(=O)n(C)c2ccccc12`, the inhibition was -16.6% (inactive). Regarding `COc1ccc(CN(C)C(=O)c2cc(-c3ccc(C)cc3C)nc3ccccc23)c(OC)c1OC`, the inhibition is 75.3% (active).

Turning to `CN(C)c1ccc(C2N(C)C(=O)c3ccccc3N2C)cc1` (configuration not stated), the inhibition was 17.6% (inactive).

Take `COc1cc(SC#N)ccc1N=Cc1c(C)[nH]n(-c2ccc(C)cc2)c1=O`: the inhibition was 80.8% (active). For the molecule `c1ccc(-n2cccc2)c(N2CCCCC2)c1`, the inhibition is 2.67% (inactive).

Take `COc1ccc(CC(N)c2csc(NC(=O)Nc3ccc(C(C)C)cc3)n2)cc1` (configuration not stated): the inhibition is 100% (active).

For `c1ccc2c(c1)C(=NC1CCCCC1)NC2=NC1CCCCC1`, the inhibition is 101% (active). As to `O=C(NCc1cccnc1)c1ccc2nc([C@@H]3O[C@H](CO)[C@H](O)[C@H](O)[C@H]3O)[nH]c2c1`, the inhibition is 15.8% (inactive). Next, `COc1cccc(-n2c(=S)[nH]c3c(oc4ccccc43)c2=O)c1`: -22.9% (inactive). In the case of `COc1cccc(-c2cc(NC(C)=O)c3ncc(-c4cccc(C(C)=O)c4)n3c2)c1`, the inhibition is -9.41% (inactive). As to `O=C(NCCCO)c1cc2c([nH]c3ccccc32)c(-c2ccc(F)cc2)n1`, the inhibition was 23.9% (inactive). In the case of `O=C(NCCN1CCOCC1)c1ccc2c(c1)N(Cc1cccc(Cl)c1)C(=O)c1ccccc1S2(=O)=O`, the inhibition is 23.8% (inactive). In the case of `O=S(=O)(c1ccc2c(c1)OCCO2)N1CCc2ccccc21`, the inhibition is 25.9% (inactive).

Take `CC(=O)N(Cc1cc(=O)[nH]c2ccccc12)c1ccc(C)cc1C`: the inhibition is 23.2% (inactive). On to `CN[C@H](C(=O)NC[C@H]1O[C@@H](n2cnc3c(N)ncnc32)[C@H](O)[C@@H]1O)[C@@H](C)OCc1ccccc1`, for which the inhibition was -6.23% (inactive). Regarding `CCc1ccc(-c2cc3c(=O)n(CC(=O)NCCCN4CCN(Cc5ccccc5)CC4)nc(C)n3n2)cc1`, the inhibition was 105% (active).

For the molecule `O=C(O)C(=Cc1ccc([N+](=O)[O-])cc1)CCc1ccccc1`, the inhibition was -9.17% (inactive). Take `CCN(CC)C(=O)C1CCCN(Cc2cccc(Cl)c2)C1` (configuration not stated): the inhibition was 3.55% (inactive). As to `O=C(NCCO)c1cccc(-c2cccc3nccn23)c1`, the inhibition is -16.2% (inactive). For the molecule `Cc1cc2nc(-c3ccco3)c(Cc3cccc(F)c3)n2c(C)c1Br`, the inhibition was -26.2% (inactive). With `Cc1cccc(NC(=O)c2nc(S(=O)(=O)Cc3ccccc3)ncc2Cl)c1`, the inhibition was 111% (active). For the molecule `CCOC(=O)/C(=N\Nc1ccccc1[N+](=O)[O-])c1csc(Nc2ccccc2)n1`, the inhibition is 20.3% (inactive).

For `O=C(C[C@H]1C[C@H](C(=O)N2CCOCC2)[C@@]2(CCC3CCCC3)c3[nH]c4ccc(Cl)cc4c3CCN2C1=O)NCc1ccco1`, the inhibition is 61.1% (active).

Regarding `Cc1nnc(N/N=C/c2ccccn2)[nH]c1=O`, the inhibition was 62% (active). For the molecule `CCOC(=O)/C=C/C(=O)OCC(=O)NC(c1ccccc1)c1ccccc1`, the inhibition was 66.3% (active). For the molecule `CC1=CC(C)(C)NC(=S)N1NC(=O)c1ccccc1Cl`, the inhibition was -9.1% (inactive). `COC(C[C@@H]1O[C@@H]1C(=O)[C@@H](C)OCc1ccccc1)OC`: the inhibition was 7.4% (inactive).

Regarding `COc1cccc(CNc2nc3cc(-c4csc5ccccc45)sc3c(=O)n2C)c1`, the inhibition was -0.35% (inactive). Turning to `CC(=O)c1ccc(Nc2nc(C(N)c3ccccc3)cs2)cc1` (configuration not stated), the inhibition is -58.5% (inactive). `Cc1cc(NC(=O)CSc2nc(C(C)C)nc3sc4c(c23)CCC(C)C4)no1` (configuration not stated): the inhibition is -3.65% (inactive). `C/C(=N\NC(=O)c1ccccc1F)c1ccccn1`: the inhibition was -1.8% (inactive). Consider `NC(=O)C1CCN(C(=O)c2ccc(-c3ccccc3)cc2)CC1`, for which the inhibition is 5.02% (inactive). For the molecule `CC1(C(=O)Nc2cccc3c2CCCC3)CCN1C(=O)C1(c2ccccc2)CC1` (configuration not stated), the inhibition was 11.5% (inactive). As to `COc1ccc(Br)c(Cn2c(C)c(C(=O)NCc3cccs3)sc2=O)c1`, the inhibition is 7.67% (inactive). Regarding `Cc1cc(C(=O)CCl)c(C)n1CC1COc2ccccc2O1` (configuration not stated), the inhibition is 103% (active). Regarding `NC(=O)C1CCN(C(=O)c2cc(S(=O)(=O)N3CCN(c4ccccc4)CC3)ccc2Cl)CC1`, the inhibition was 56.8% (active). `CCc1nc2ccc(C(=O)N3CCC(O)(Cc4ccccc4)CC3)cn2c1N(C)C(=O)Cc1ccccc1`: the inhibition is 4.95% (inactive). Next, `CCOC(=O)CNC(=O)/C(=C\c1ccc(F)cc1)NC(=O)c1ccccc1`: 10.4% (inactive); `O=C(COC(=O)CNC(=O)c1ccco1)Nc1ccc(F)cc1`: 8.45% (inactive).
